# The full ranking holds about 25,000 sequences; the median of “ln(normalized median fluorescence intensity)” is about 9.3, and the highest 2% start at about 10. This is one part of a sample in which the highest values are shown more often than they occur.
# Tested on: PF3D7_0420300 AP2 domain 1 (GST-tagged)
# Test: gcPBM binding intensity (ln(normalized median fluorescence intensity)); higher = stronger DNA binding
# How it was run: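 An Agilent 4 × 180k array carrying primer-extended double-stranded 36-bp intergenic genomic probes and negative controls received GST-tagged P. falciparum DNA-binding domains expressed in E. coli, about 25 μg on average, for 1 h. The binding buffer contained 1× PBS, 1% milk, 0.2 mg/ml BSA, 0.5% salmon testes DNA and 0.03% Triton X-100. Binding intensity is the top Masliner-normalised natural-log median intensity across replicate spots of either probe orientation, read after Alexa488 anti-GST antibody staining and a 488 nm scan.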
row,Sequence,gcPBM binding intensity (ln)
1,TATATATATATATATACATGCATTTCTCATGTACAT [TGCATGCA_site621],9.14
2,AAAAAAAAAAAAAAAACACACATACATACATACATA [CACACA_site6125],9.61
3,CTAGCAAATACATACACACACACACCGATACATATA [CACACA_site9164],10.2
4,TATACGCATATATACACACACATATATATATATATA [CACACA_site3416],9.66
5,TACATAAATTAATAGTCACACACGTATTTTTTATAT [CACACA_site8806],9.45
6,TTAATCCACAGACACACACACACAAAATAAAATACA [CACACA_site244],10.2
7,CCATAAAAAGGATACACACACACACCCACATATATA [CACACA_site903],10.2
8,TTTTTTTTTACTTGTTGTACTTTTTCAAGGTATTGT [XGTACX_site7778],9.42
9,TTAACAAATGGACACACACACACACCCAAAAAAAAA [CACACA_site4443],9.91
10,CAAATACACGGACACACACACACAAAAAAAAAAAAA [CACACA_site6385],10.1
11,AAATAACACTAATGATGTACTCAACTATTTATAATT [XGTACX_site8183],9.47
12,AAAAAACACAGACACACACACATATACATACATACA [CACACA_site2666],10.2
13,CACAGTGATATAAAAACACACATGAATTATAATTTC [CACACA_site1667],9.43
14,TAAATACAAAAATGCACACGAAAAGTAATATATATA [CACACA_site6151],9.64
15,AGGATATATAATTAAGTGCATTAATTCAAAATAAAA [GTGCAC_site9702],9.17
16,TATTAATACGGACACACACACACACTAGATAAAATA [CACACA_site4295],10.2
17,AAAAATTCAATAGGACGTACTAAAACATTCATTAAT [XGTACX_site1712],9.34
18,AAAAATAAAGGATATACACACTAATTATATATATAT [CACACA_site5550],9.51
19,AAATGAAAGAACAGCACACATATATATTATATATAA [CACACA_site2002],9.63

row,Sequence,gcPBM binding intensity (ln)
1,AATTTAAAAGAAAAAGAAAAATAATAAACAGAAGCA [XGTACX_negctrl_site503],9.68
2,ATATAATAAAATGACACACGCATATATATATATATA [CACACA_site2789],9.33
3,TATGATTTTTATATATGTACGTATGGTGTTTTACAA [XGTACX_site6100],9.21
4,ATAATATGAAATATAACACACATATATAAAAACATT [CACACA_site866],9.72
5,TAATCGAAACAAAGAACATGCAAACATATACCTATA [TGCATGCA_site894],9.6
6,AATTTTATATATATATGTACATATTTATATGCTTAT [XGTACX_site8180],9.4
7,AAAGAAAGAAAGAATACACACACACCGATATATATA [CACACA_site9246],10.2
8,TCGGGAGGGGGGAAGCGTACATATATAAAATTATTA [XGTACX_site4683],10.2
9,AACATTATAAGACACACACACACATATATATATATA [CACACA_site8259],10.1
10,ACCCATATAATATATACACACATATATATATATATA [CACACA_site4731],9.52
11,AAAAAAAAAAAAAAATGTACATTATACACATTATAT [XGTACX_site6824],9.28
12,TTATACTAAATGAACACACACACATATATATATATA [CACACA_site99],9.81
13,TATATATAGAAACACACACACACATATATATATATA [CACACA_site4116],9.96
14,AAAATTAAAATATATACACACATATATATATTAAAT [CACACA_site4419],9.57
15,TATAAAAATAAAAAAAGTACACATAAAAATATATAT [XGTACX_site5189],9.62
16,ATATGTTTATTAAATGCATGTCAAGACTTAAGATAT [TGCATGCA_site329],9.24
17,TTACCAAAAACCTCAAGTACAAAAAATCCCTAATAT [XGTACX_site2313],9.37
18,ATAATACCCAAGCACACACACACACCGATATATATA [CACACA_site8344],10.4
19,AAATGTACAGGACGCACACACATATTTATATTTATA [CACACA_site7689],9.67

# From the supplement of paper PMC11417369
